# Laboratory results published in PubChem BioAssay AID1347156 (National Center for Advancing Translational Sciences (NCATS), 2019).
# Results filed as inconclusive are left out. Values without a mark were called inactive. Activity calls are given as the source filed them. The call rests on the fitted dose curve; in most records, active means well fitted cell-killing curve with a large enough effect; inconclusive means small, poorly fitted or top-dose-only effect; inactive means flat fitted curve, though single readings scatter.
# Experiment: DAPI mCherry counterscreen qHTS for Zika virus inhibitors; further: nearly all actives have a fitted effect of over 55% in size
# Conditions: Vero cells, DAPI nuclear count cytotoxicity, imaging 48-72 h, infected with Zika reporter virus, MOI 1; series mostly up to 32.6 µM; activity change, negative = cell loss: at the top concentration
# Summary of the method: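 Imaging read-out after fixation and Hoechst nuclear staining: percent infection from mCherry-positive cells (above 3 SD of negative controls) and nuclear counts. Setup: Vero cells pre-plated overnight, compound added, infected with ZIKV-mCherry (MOI 1), 48-72 hrs, 37 degrees C.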
# On the % scale 0 is the no-effect control and ±100 the full control effect; potency means the concentration at half of the fitted maximal effect.
Structure (SMILES),Potency,"activity change, negative = cell loss"
Cc1c(Cl)cccc1NS(=O)(=O)c1ccc(NS(=O)(=O)c2ccc3c(c2)OCCO3)cc1,31.6 µM (active),
Oc1c(Cl)cc(Cl)cc1Sc1cc(Cl)cc(Cl)c1O,,-7.24%
O=C(O)Cn1nnc(-c2ccc(OCc3cccc(C(F)(F)F)c3)cc2)n1,,-10.2%
CCOc1nc2cccc(C(=O)OC(C)OC(=O)OC3CCCCC3)c2n1Cc1ccc(-c2ccccc2-c2nn[nH]n2)cc1 (centres undefined),15.8 µM (active),
O=C(OC1Cc2c(O)cc(O)cc2OC1c1cc(O)c(O)c(O)c1-c1c(C2Oc3cc(O)cc(O)c3CC2OC(=O)c2cc(O)c(O)c(O)c2)cc(O)c(O)c1O)c1cc(O)c(O)c(O)c1 (centres undefined),,-10.6%
CC1(COc2ccc(CC3SC(=O)NC3=O)cc2)CCCCC1 (centres undefined),31.6 µM (active),
COc1cc(Nc2nc3ccccc3nc2NS(=O)(=O)c2cccc(NC(=O)c3ccc(C)c(OC)c3)c2)cc(OC)c1,4.47 µM (active),
C[C@@H](NC(=O)c1ccc(Cl)cc1)c1c(-c2ccc(F)cc2)noc1C(=O)O,,1.41% [at 49.1 µM]
N#CC(C#N)=C(N)/C(C#N)=C/c1cc(O)c(O)c(O)c1,,-9.4%
COc1ccc(-c2ccccc2)cc1NS(=O)(=O)c1cc(Cl)cc(Cl)c1O,11.2 µM (active),
O=C(O)COc1ccc(-c2nccc3c2C(=O)N(Cc2cccc(C(F)(F)F)c2)CC(COc2ccc4cnccc4c2)O3)cc1 (centres undefined),,-13.5%
Cc1cc(NC(=O)c2ccc(Cl)c(Cl)c2)ccc1-c1cc2ccccc2oc1=O,15.8 µM (active),
Oc1cc2ccccc2c2ccccc12,10 µM (active),
Nc1c(N=Nc2ccc([N+](=O)[O-])cc2)c(S(=O)(=O)O)cc2cc(S(=O)(=O)O)c(/C=C/c3ccccc3)c(O)c12,,-17.4%
